# Measurements: the supplement of paper PMC3334620
# Whole data set: some 33,000 sequences, median “E-score (-0.5 to 0.5)” near -8e-05, cut for the highest 2% near 0.23. What follows is part of a selection rich in the highest values, with near analogues and random picks from the rest.
# Target: T1, Nrg2 (UniProt P38082)
# T1 sequence: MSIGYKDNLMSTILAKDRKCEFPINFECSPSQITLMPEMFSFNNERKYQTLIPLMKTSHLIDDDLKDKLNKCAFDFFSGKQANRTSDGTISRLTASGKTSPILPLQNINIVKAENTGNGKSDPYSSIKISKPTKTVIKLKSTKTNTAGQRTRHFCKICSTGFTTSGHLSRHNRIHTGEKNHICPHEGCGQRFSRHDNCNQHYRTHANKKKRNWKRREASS
# Assay: PBM E-score (8-mer binding enrichment) (E-score (-0.5 to 0.5)); higher = stronger / more preferred TF binding
# Details: protein concentration: 100 nM; construct: GST-full length
# Summary of the method: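 Yeast transcription factors, full-length or as DNA-binding domains, were expressed with a GST tag using PURExpress in vitro transcription/translation. At about 100-200 nM they were applied to universal all-10-mer Agilent arrays, double-stranded by primer extension on fresh or once-stripped slides. Fluorescent anti-GST detected bound protein, and masliner normalised the scans. E-scores for ungapped eight-base words, pooled with reverse complements, came from the Universal PBM Analysis Suite.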
row,Sequence,PBM E-score
1,CGAGCTGA,0.243
2,GTCAAAAC,0.0485
3,CCGCGCGA,0.202
4,AAATTATA,0.175
5,AAAATAGA,0.118
6,CCTGACCA,0.142
7,GTATTATA,0.254
8,ATCCCCAT,0.124
9,CACCGTGA,-0.113
10,CCAAAAAA,0.18
11,CAATACAA,0.275
12,ATAAATCA,0.0708
13,CTTTGTTC,0.0376
14,ACAAGAAT,0.0779
15,AATTTCGC,0.244
16,ACTAGCAT,-0.0422
17,AAGGCCCA,-0.13
18,ATAAATAA,0.237
19,CAAACAGC,0.00877
20,TCATTGAA,-0.122
21,ACACGCGT,0.00123
22,ACCCTTAG,0.123
23,GACAGTGA,0.0197
24,ACAACGGG,0.243
25,AAGACCCA,-0.181

row,Sequence,PBM E-score
1,CGGCCTTA,0.0601
2,ATTGCGAG,0.0375
3,ACATTAAA,0.143
4,ATTTTGAC,0.232
5,GCCTGAAC,-0.211
6,GCGAACAA,0.322
7,ATATATAT,0.107
8,AAATAATA,0.203
9,CAAGTTGG,0.225
10,AATTAATT,-0.112
11,GGCGCGAC,0.149
12,CTCGGAAA,-0.0457
13,ATCTCGCG,0.282
14,AGTTTCAG,-0.0621
15,CAAAGAAA,0.0775
16,CAATGCGC,0.145
17,GCGGACAA,0.15
18,AACAAAGT,0.26
19,TCCAGAGA,-0.144
20,CTTCTCTA,-0.137
21,ACAAAACA,0.119
22,AAGAGGTA,0.0504
23,CACGCGAA,-0.135
24,AAACTAGA,-0.0323
25,AAATCGCA,0.158

row,Sequence,PBM E-score
1,ATTAAAAG,0.103
2,GGGCGCCC,0.282
3,GCGCTGGA,0.0138
4,AATTGGGC,-0.0483
5,AGCTTTAG,-0.105
6,CCCGATCG,-0.026
7,AACTTTGA,-0.0178
8,AGGGTACC,0.0534
9,ATAGTCGG,-0.122
10,TAAAACTA,0.0863
11,AGGGGTCC,0.316
12,CGTCACAC,-0.0186
13,AGACCCTC,0.0175
14,AACTTATC,0.121
15,ATAATACC,0.171
16,AATCAGGG,0.0765
17,GTCACGCA,0.0867
18,GTCAAACA,-0.117
19,ATTTGCTC,0.156
20,AGGGACAA,0.228
21,TTAGTAAA,0.169
22,AAATATTG,0.204
23,AACAAGTT,-0.0278
24,CAAAACCC,0.222
25,CCGTCCGA,-0.257

row,Sequence,PBM E-score
1,GACAAGAC,0.154
2,ATCCGATA,0.00821
3,ATCCAGGC,0.0212
4,AGGGTCTA,0.356
5,ACTGTATC,-0.0153
6,ATCTCGCC,0.0341
7,ATGTCGAC,0.254
8,CTTCGAAC,0.108
9,ACGACGTA,-0.166
10,AGGGTCGC,0.243
11,TGCGGGAA,0.125
12,ACCCAGGG,0.0967
13,ATGGGTAG,-0.13
14,AACTGCAG,-0.0636
15,ATATACTA,0.307
16,CACAGGGC,0.179
17,AAGTAATA,-0.00088
18,GATAATTA,0.0635
19,AATATTCC,0.233
20,CCGCCAAC,-0.126
21,CGGTGATA,-0.0567
22,ATTATGAC,-0.0447
23,AGAAACTG,0.0813
24,ATACATAC,0.0623
25,ACCCTGCG,0.254

row,Sequence,PBM E-score
1,CACCTGGG,-0.0933
2,AAGTACTC,-0.0318
3,CAAAGCAA,0.265
4,GCTAACAA,-0.0183
5,AAGATCCC,0.132
6,GATGCAAA,0.0177
7,ACAGCTGA,0.0892
8,GGCGCCAA,0.133
9,CAGTGAAA,0.0943
10,CGAATCAC,0.117
11,AAATCTTG,0.0495
12,GAATTCGA,0.0262
13,ACAAGCGC,0.0708
14,AGCAAGAA,0.0497
15,CAGATGAA,0.026
16,AGATCAAC,0.07
17,TAAGAGGA,-0.0476
18,ATTCGTTA,0.165
19,AGCCGGAG,0.023
20,CGGTTGAA,0.101
21,ACCTACGG,-0.376
22,CAAGAACA,0.007
23,CGCAAGAA,0.299
24,CACAAGAA,0.245
25,ATTGAGAC,0.0341

row,Sequence,PBM E-score
1,CATGCGCA,0.164
2,ATGGAATC,0.267
3,GGAAATCA,-0.049
4,AGCCCCAT,-0.0124
5,ACCTCGAG,0.281
6,TATGGGGA,0.283
7,CAATTGCA,-0.0952
8,GTCCGCGA,-0.0693
9,CGAGCTTA,-0.0737
10,AGGGGACC,0.225
11,CTTCGTCC,-0.114
12,ATTTCGTA,0.0258
13,CTACGTTC,-0.178
14,CCACCGAA,0.0334
15,ATAAAAAA,0.0337
16,CAGGGACC,0.4
17,TTAACTAA,0.249
18,ACTACTAT,0.27
19,GGATTCGA,-0.0125
20,GGGGTTCA,0.166
21,AAAGCAAA,0.102
22,AGTAGTAT,0.114
23,ACTAGTAT,0.246
24,AACCTCAG,0.072
25,CCCTCATC,-0.0723

row,Sequence,PBM E-score
1,ATTAGTTA,0.268
2,CTCACGCC,0.0298
3,CCAGGGCC,0.106
4,ATTGATAC,0.274
5,ATTGGAGG,-0.149
6,AAACCCTA,0.184
7,AATTGCTC,-0.145
8,AGTATATC,0.107
9,CGATATTA,0.23
10,AACCTTAG,-0.109
11,ATTGAGAA,0.232
12,ACGCGCGT,0.17
13,AAAGTTGG,0.132
14,AATGCGCG,0.177
15,CGGGTCCA,0.0193
16,GAGTAGGC,-0.0622
17,AGGCAAGA,-0.0756
18,CATACTGA,0.135
19,CAGGGCCA,-0.0826
20,TCAACACA,0.235
21,CACGCCTA,-0.227
22,ACTATTCG,0.193
